# Compound activity (PubChem)
# An excerpt weighted towards active compounds, which were near 5.7% of everything screened.
# Myeloid diff MLP = compounds promoting myeloid differentiation; ER-HoxA9 myeloid progenitors, lysozyme-GFP differentiation, flow cytometry; calls only at 10 µM; 1% of 360,000 active; AID 624256;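 active = normalized GFP-positive differentiation at or above the plate's own cutoff, the solvent-only control mean plus 3 SD; inconclusive = no clear call, values can overlap the other calls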;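 also: cells exposed to compound for four days before flow analysis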
# MPTP inh = blocks calcium-induced mitochondrial swelling. isolated mouse mitochondria, Ca2+ swelling absorbance, 30 min. inhibition, % at 10 µM. 1.4% of 360,000 active. AID 602449;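 active = inhibition of 50% or more, scaled per plate between neutral and stimulator controls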;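 also: 0% = DMSO wells given calcium and 100% = 1 mM EGTA wells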
# FAS-TE inh = blocks the thioesterase domain of human fatty acid synthase; 0.67% of 360,000 active; recombinant FAS-TE, OMFH fluorogenic substrate, fluorescence endpoint; P49327; inhibition, % at 15 µM;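 active = compounds whose normalised, plate-corrected inhibition of enzyme fluorescence in the single-dose primary screen is 50% or more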;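 also: 0% = DMSO with enzyme and 100% = substrate without enzyme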
# GRIN3A LBD mod = modulators (binders) of human NR3A ligand-binding domain | 2.5% of 340,000 active | NR3A LBD differential scanning fluorimetry, Tm shift; 0% = protein alone, 100% = glycine-bound protein | Tm shift relative to glycine control, % at 25 µM;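 active = melting temperature shift of at least 10% of the positive control shift, at one fixed dose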
# rCAG RNA binder = molecules binding r(CAG) RNA repeats; r(CAG) RNA repeat, TO-PRO-1 dye displacement fluorescence; 1.3% of 370,000 active; inhibition, % at 3 µM;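 active = inhibition above the plate cutoff, the mean of all test compounds on that plate plus 3 SD, cut at about 35% in these data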;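 also: 0% = DMSO alone and 100% = 100 µM mitoxantrone as full dye displacement; higher means more dye released from RNA so lower well fluorescence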
# The depositor's hits bear a star; i = inactive; u = inconclusive; x = not tested or not shown; + = active, no number.
SMILES,Myeloid diff MLP,MPTP inh,FAS-TE inh,GRIN3A LBD mod,rCAG RNA binder
C[C@@H]1OC(C2CCCCC2)N(C)[C@H]2C[C@H]3c4[nH]c5c(-c6ccccc6)cccc5c4CCN3C(=O)[C@@H]12 (stereo not given in full),x,x,x,x,5
CN(Cc1c(C(=O)N/N=C/c2cccc(Cl)c2)nnn1-c1nonc1N)c1ccccc1,i,0,35,21*,8
COc1ccc(CS(=O)(=O)CC(C)(O)c2ccccc2Cl)cc1 (stereo not given),i,0,-2,16*,-5
S=C(Nc1ccc(-c2nc3ccccc3[nH]2)cc1)Nc1cccnc1,i,-2,6,37*,9
CCOC(=O)C1(Cc2cccc(OC)c2)CCN(C/C=C/c2ccccc2)CC1,i,22,4,2,-10
COC(=O)[C@H](CCSC)NC(=O)Nc1ccc(C)cc1,i,0,-3,11*,-3
CCOC(=O)c1ccc(Nc2cc(C)nc(-c3ccccc3O)n2)cc1,i,35,11,35*,10
Nc1ccccc1-c1n[nH]c(=S)s1,i,-6,-8,-23,x
NS(=O)(=O)c1ccc(N=Nc2c(=O)[nH]n3c(=O)c4c([nH]c23)CCCC4)cc1,i,0,-6,-1,33
COc1ccc2cc3cc(C(=O)Nc4ccc5c(c4)OCO5)oc3nc2c1,i,1,-3,26*,4
COc1ccc(C2(C)NC(=O)N(CC(=O)Nc3ccc(Br)c(C)c3)C2=O)cc1OC (stereo not given),u,-2,4,-10,7
O=C(N/N=C/C=C/c1ccccc1)c1ccncc1,i,1,-4,25*,2
COC(=O)CC(=O)CC(NS(=O)(=O)c1ccc(C)cc1)c1ccccc1 (stereo not given),x,x,x,x,5
CCCCn1nnnc1C1(C)CCC(=O)N1Cc1ccc(C)cc1 (stereo not given),i,1,-7,x,-2
Cc1ccc(-c2ccc(C(=O)Nc3cccc(F)c3)o2)c2ccccc12,i,10,28,17*,21
CN1CCN(C(=S)Nc2ccc(Cl)c(Cl)c2)CC1,i,-1,-3,13*,-2
CS(=O)(=O)c1ccc(C(=O)Nc2cc(-c3ccccc3)nn2-c2ccccc2)cc1,i,0,-2,-4,2
Cc1ccc(O)c(CNCCNCc2cc(C)ccc2O)c1,i,4,-12,2,3
Cc1sc2nc(COC(=O)c3ccc(O)cc3)[nH]c(=O)c2c1C,i,5,2,-6,8
Cc1ccc(/C=C2/C(=O)ON=C2c2ccccc2)o1,i,8,-5,5,39*
COC(=O)Nc1ccc2c(c1)N(C(=O)CCCl)c1ccccc1S2,+,0,10,-5,x
CCc1ccc(NC(=O)COC(=O)/C(=C/c2ccccc2OC)c2ccccc2)cc1,i,4,32,23*,8
Cc1cc2oc(C(=O)Nc3ccc(S(=O)(=O)Nc4ncccn4)cc3)c(C)c2cc1Cl,i,2,4,1,2
Cc1cc(C)cc(NC(=O)/C=C/c2ccc([N+](=O)[O-])s2)c1,u,1,-8,-7,3
CN(c1ccccc1)c1ccc(/C=C(\C#N)c2nnc3n2CCCCC3)cc1[N+](=O)[O-],i,1,-2,2,10
SMILES,Myeloid diff MLP,MPTP inh,FAS-TE inh,GRIN3A LBD mod,rCAG RNA binder
COc1cccc(NS(=O)(=O)c2ccc3c(c2)n(C)c(=O)c(=O)n3C)c1,i,1,4,1,4
Cc1ccc(OCCCC(=O)Nc2ccc(S(=O)(=O)Nc3ccccn3)cc2)cc1,i,0,-6,-2,0
CCCC1CCC(=NNS(=O)(=O)c2ccc(C)c([N+](=O)[O-])c2)CC1 (stereo not given),i,10,34,-3,4
CC(=O)OCCN1c2ccccc2Sc2cnccc21,i,0,-5,x,3
O=C(O)/C=C/c1cccc(NC(=O)Nc2ccc([N+](=O)[O-])cc2)c1,i,2,0,18*,6
CC(=O)NNc1ccc(C(F)(F)F)cc1[N+](=O)[O-],i,-1,-4,2,0
O=C(/C=C/c1ccccc1Cl)NCCc1ccc(F)cc1,i,3,3,14*,0
COC(=O)C1=C(C)N(Cc2ccc(C(F)(F)F)cc2)C(=NCc2ccccc2C(F)(F)F)NC1c1ccc(Cl)cc1 (stereo not given),x,x,x,x,5
COc1ccc(Cl)cc1-n1c(=S)sc2c(=O)[nH]c(SCC(=O)C(C)(C)C)nc21,i,3,7,-19,84*
Cc1c(Cc2ccccc2)c(=O)oc2c(C)c(OCC(=O)NCc3ccccn3)ccc12,i,0,-7,-6,0
